Consider 53 molecules from ChEMBL document CHEMBL4513216, “Probing the Open Global Health Chemical Diversity Library for Multistage-Active Starting Points for Next-Generation Antimalarials” (ACS Infect Dis, 2020).

Screen size: about 65,000 compounds; about 2,100 (3.2%) showed an effect of 50% or more. The median lay at about -52%. For the sample, strong results were picked, then their nearest neighbours and some compounds at random.

For the assay, the system named is Plasmodium falciparum. Description: Screen against P. falciparum Asexual Blood Stage (ABS), at 5uM. The class given is functional, Dd2. The settings on record: tested at 5 uM.
`Cc1cnn(CC2CCCN2Cc2nc3ccccc3nc2C)c1` (stereo not drawn): the INHIBITION is reported as -88.9%.
The value for `Cc1cc(C)c2nc(C3CC3)cc(C(=O)N3CCCC3C(N)=O)c2c1` (stereo not drawn) was -98.6%; that for `CCCS(=O)(=O)N1CCC2(CC1)CN(CC1CCOC1)c1ccccc12` (stereo not drawn) was 50.8%.
Take `Cc1ccsc1CNCCCOc1ccccn1`: the INHIBITION was 54.4%.
Consider `Cc1cc(C)n(C2CN(CC(O)COc3ccc(F)cc3)C2)n1` (stereo not drawn), for which the INHIBITION was found to be -18.8%.
The value for `OCC1(O)CCCN(Cc2ccccc2OCCc2ccccc2)CC1` (stereo not drawn) was 65.1%; that for `Cc1ccc(NC(=O)CC2Cn3ncnc3NC2=O)cc1C` (stereo not drawn) was -65.7%.
The value for `Cn1nc(C2CCCN(Cc3ccc(F)cc3F)C2)c2nccnc21` (stereo not drawn) was -79%; that for `Cc1nc(C)n(CC2CCCN2Cc2coc(-c3cccs3)n2)n1` (stereo not drawn) was -63.6%; that for `Cc1cc(CN2CCCCC2Cn2cncn2)no1` (stereo not drawn) was 57.3%.
The value for `CNS(=O)(=O)c1cccc(C(C)NCc2nccn2C(C)C)c1` (stereo not drawn) was -9.39%; that for `CN(C)C(C(=O)NCC1(N(C)C)CCOCC1)c1ccccc1F` (stereo not drawn) was -6.85%; that for `CN1CCN([C@H]2CCN(C(=O)c3cc(Cl)cn3C)C[C@H]2CCCO)CC1` was -28.7%.
Consider `COCCN(Cc1cnn(C)c1)C(=O)C1CCCN(C2CCOCC2)C1` (stereo not drawn), for which the INHIBITION was -15.9%.
The value for `Cc1noc(C)c1CCC(=O)N1CCCN(Cc2cccs2)CC1` was -63%; that for `NC(=O)c1cc2c(nc1Oc1cccc(CN3CCCC3)c1F)CCC2` was -10.3%; that for `O=C(c1ccncc1)N1CCOC2(CCCN(c3nncs3)C2)C1` (stereo not drawn) was -74.2%.
The value for `O=C1NCC2(CCCN(CCc3ccccc3)C2)Oc2ccccc21` (stereo not drawn) was 51.7%; that for `Cc1cc(C(=O)NCc2ccnc(N3CCN(C)CC3)c2)sc1C` was -5.05%.
Take `CC(C)n1nc2c(cc1=O)CN(c1ncnc3ccccc13)CC2`: the INHIBITION was -52.6%.
As to `N#Cc1ccc(NC2CCN(Cc3ccccn3)CC2)c(F)c1`, the INHIBITION was -118%.
With `COc1cc(F)ccc1-c1ncccc1NC(=O)C(C)C`, the INHIBITION is -81.8%.
The value for `Cc1nc(CNC2CCN(Cc3ccccc3)C2)sc1C` (stereo not drawn) was 7.17%.
Consider `COc1cccc(CN2CCCCC2CN2CCOCC2)c1F` (stereo not drawn), for which the INHIBITION is on record as 4.8%.
In the case of `NCc1ccc(OC(F)F)cc1OC(F)F`, the INHIBITION came out at -38.5%.
The value for `CN1CC2(CCCN(c3nc(N)nc4c3CCCC4)C2)OC1=O` (stereo not drawn) was -29.7%.
Consider `Cc1c(Cc2ccccc2)c(O)nc2nc(N3CCOCC3)nn12`, for which the INHIBITION is -56.2%.
The value for `c1ncn(CC2CCCCN2Cc2cn3ccsc3n2)n1` (stereo not drawn) was 61.4%; that for `O=C(O)C1CCCN1c1nc(-c2ccc(Cl)c(Cl)c2)cc(C(F)(F)F)n1` (stereo not drawn) was -8.45%; that for `Cc1nonc1CN(C)c1nc(-c2cccnc2)nc2c1CCNC2` was 69.5%.
For `CN(C)C(=O)N1CCC(C2C(=O)Nc3ccccc32)CC1` (stereo not drawn), the INHIBITION is 60%.
On to `Cc1ccc(CN(Cc2nc3c(cnn3C)c(=O)[nH]2)C(C)C)s1`, for which the INHIBITION is recorded as -67.1%.
The value for `CCC(NC(N)=O)c1ccccc1OCC(=O)N1CCCC1` (stereo not drawn) was -37.9%; that for `COc1ccc(CN2C[C@@H]3OCCN(C)[C@@H]3C2)cc1` was -42.1%.
The value for `CN1CCN(c2ccc(Br)cc2NC(=O)c2ccco2)CC1` was 53%; that for `CCN1CCCC(O)(CN(C)Cc2c(C)nn(C)c2C)C1` (stereo not drawn) was -105%; that for `CC1CN(C)CCN1C(=O)c1ccn(-c2cccc(F)c2)n1` (stereo not drawn) was -38.4%.
Consider `Cc1ccc(O)c(CN(CCCn2ccnc2)Cc2ccc(C)s2)c1`, for which the INHIBITION is reported as 43%.
The value for `Cc1cnn(C2CN(CC(=O)NCCCc3ccccc3)C2)c1` was -108%.
The value for `CCCN1CCC(NC(=O)c2csc(C)c2C)CC1` was -48.6%.
Take `COCCC(=O)N1CCCC2(CCC(=O)N2CCOC)CC1` (stereo not drawn): the INHIBITION was -122%.
For the molecule `CC(C)c1ccc(NC(=O)Cn2cc(I)cn2)cc1`, the INHIBITION is on record as -19%.
For `Cc1cc(C(=O)N2CCc3nc4sc(C)cc4c(=O)n3CC2)on1`, the INHIBITION is -73.5%.
In the case of `CC(Cn1cncc1-c1cnn(Cc2ccccc2)c1)N1CCCCC1` (stereo not drawn), the INHIBITION worked out at 65.7%.
`CC(C)CNC(=O)[C@H]1C[C@H]2CN(C(=O)Nc3ccc(F)cc3)C[C@@H]1O2`: the INHIBITION turned out to be -5.8%.
Turning to `CCc1ccc(CN(C)C(=O)c2cnc3c(c2)nc(N)n3CC)nc1`, the INHIBITION is reported as -20.9%.
The value for `O=C1N[C@@H]2CCN(C(=O)C3CCC3)[C@@H]2C(=O)N1c1ccc(F)cc1` was 32%; that for `Cc1ccc(S(=O)(=O)N2CCC(N3CCCCC3)CC2)cc1C` was 65.9%; that for `CC(=O)N1CC[C@H](c2nc3cc(C)ccc3o2)C1` was -68.8%.
With `CC(C)Nc1nc(-c2ccccc2)nc2c1CCN(C(=O)C1CC1)CC2`, the INHIBITION was 27.8%.
The value for `Cc1cc(C)nc(NCCC(=O)NCCn2ccnc2C)n1` was -55.9%; that for `Cc1c(C)n(Cc2ccncc2)c2nc3c(c(N)c12)CCCCC3` was 21%.
Regarding `COc1ccc(OC)c(C2CCN(C3CCOCC3)C2)c1` (stereo not drawn), the INHIBITION was -74.2%.
